Bioassay records from PubChem BioAssay.
In the library only some 4.1% were active in any assay of this set; here they are far more common.
TWEAK Fn14 block: inhibitors of TWEAK-Fn14 signaling, primary screen, luciferase reporter cells, uHTS; inhibition, % at 10 µM; TWEAK-stimulated Fn14 reporter cells, luciferase luminescence, 8 h; AID 1159606, 2016; 360,000 compounds, 2% hits; in the data active = inhibition above about 50%
LMP1 NFkB inh: EBV LMP1-driven NF-kappaB luciferase reporter inhibitors, primary screen, cell-based, luminescence, single point; LMP1-induced NF-kappaB luciferase reporter cells; inhibition, % at 12.5 µM; 350,000 compounds, 0.69% hits; in the data active = inhibition above about 41%;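 note: 0% = neutral control wells and 100% = reference inhibitor control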
Peg3 promoter: Peg3 promoter-driven luciferase inhibitors, primary screen, cell-based, HeLa, luciferase luminescence. AID 588405, 2011. 360,000 compounds, 1.7% hits. HeLa PEG-Prom luciferase reporter, overnight. inhibition, % at 20 µM;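 active = inhibition of at least 50% at 20 µM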
MITF TRPM1 inh: inhibitors of MITF-dependent TRPM1 promoter reporter, primary screen, cell-based, SK-MEL-5, single point, luciferase. inhibition, % at 12.5 µM. SK-MEL-5 TRPM1 promoter luciferase, 24 h. 330,000 compounds, 0.83% hits;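 active = mean inhibition across replicates of 60% or more, whatever share of single replicates reaches that level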
Shn3 3UTR inh: reduction of Shn3 3'UTR firefly luciferase signal, primary screen, Schnurri-3 inhibitor project, cell-based, Clone20 osteoblasts, set 2; 360,000 compounds, 0.52% hits; inhibition, % at 12.5 µM; Clone20 osteoblast Shn3 3'UTR firefly luciferase, 24 h;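 active = mean inhibition of at least 75% with every replicate also reaching 75%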;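 note: 0% = median of neutral control wells and 100% = pilot-screen positive control compound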
TROY signal inh: inhibitors of TROY-driven NF-kB signaling, primary screen, Q293 LMP1-TROYcd cells, NF-kB luciferase, uHTS; Q293 LMP1-TROYcd NF-kB luciferase reporter, 4 h; AID 1347056, 2019; 360,000 compounds, 0.98% hits; inhibition, % at 10 µM;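 active = compounds whose plate-normalised and pattern-corrected inhibition of the luciferase reporter signal at the single screening dose is 50% or more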
* hit, by the source's call; / = no result given.

SMILES | TWEAK Fn14 block | LMP1 NFkB inh | Peg3 promoter | MITF TRPM1 inh | Shn3 3UTR inh | TROY signal inh
O=C(Nc1cccc(F)c1)NC1(C(=O)N2CCOCC2)CCCCC1 | 9.7 | -0.6 | 2.7 | 1.4 | -14.3 | 19.0
CN(C)/C(=N\S(=O)(=O)c1ccc(F)cc1)c1ccccc1 | 24.3 | -3.4 | -2.0 | -5.8 | 16.9 | -1.8
O=C(NC(=S)Nc1nc2c(s1)CCCC2)c1ccc(C(=O)c2ccccc2)cc1 | 25.2 | 2.2 | -38.4 | 1.9 | -13.6 | -30.7
C=C1C(=O)O[C@@]23[C@H]1CC[C@@H](C)[C@@H]2CC[C@@]1(C)O[C@@H]31 | 48.3 | 8.0 | -102.2 | 84.8* | -19.3 | 3.6
Cc1cc(N2CCN(C(=O)c3ccco3)CC2)n2ncc(-c3ccccc3)c2n1 | -11.2 | -23.4 | -202.6 | -57.8 | -13.2 | -25.7
COc1cccc(-c2cc(C(=O)Nc3cccc(O)c3)no2)c1 | 65.8* | -6.8 | -217.9 | -16.8 | 14.4 | 44.0
CC1CCCC(NC(=O)COC(=O)CN2C(=O)C3CCCCC3C2=O)C1C (configuration not stated) | 50.2* | -11.6 | 0.8 | 20.7 | -5.6 | 10.9
O=C(O)c1ccc(-n2cccc2/C=C2/NC(=O)N(c3ccccc3)C2=O)cc1 | -17.6 | -2.6 | -3.7 | -6.0 | -6.8 | 68.3*
O=C(OCC(=O)N1CCCCCC1)c1ccc[nH]c1=O | 2.5 | -1.8 | 0.2 | -15.0 | -10.9 | -0.4
O=C1CCc2cc(NS(=O)(=O)c3ccc(Cl)cc3)cc3c2N1CC3 | -15.7 | -2.3 | -32.4 | -10.4 | 5.2 | -12.4
O=C(c1cc(-c2ccc3c(c2)OCO3)on1)N1CCCCC1 | 78.5* | 26.8 | -59.9 | -11.9 | -17.4 | 47.5
CC(C)c1ccc(NC(=O)CSc2nc(=O)[nH]c3c2CCCC3)cc1 | 16.3 | -6.7 | 15.9 | 18.9 | 16.3 | 5.8
CC(C)OP(=O)(OC(C)C)C(O)c1cccc([N+](=O)[O-])c1 (configuration not stated) | 2.9 | 3.4 | 4.2 | 4.9 | 4.9 | -2.8
Cc1ccc(C)c2nc3sc(C(=O)N4CCOCC4)c(N)c3cc12 | -22.9 | -25.7 | -222.5 | -42.8 | -14.1 | -7.8
COc1ccc(OC)c(-c2nnc3n2N=C(c2ccc(OC)c(OC4CCOC4)c2)CS3)c1 (configuration not stated) | 21.5 | 26.2 | 2.0 | 70.8* | 11.9 | 27.3
NC(=O)c1nc(-c2ccco2)nc2c1[nH]c(=O)n2-c1ccc(Cl)c(Cl)c1 | -2.9 | -49.9 | 80.0* | 4.6 | -2.5 | -1.6
O=C(Nc1cccc(Cl)c1)Nc1csc([N+](=O)[O-])c1 | 71.5* | 21.4 | -67.2 | -5.6 | 29.6 | 38.1
O=[N+]([O-])c1ccccc1N/N=C/c1ccccc1 | 15.2 | -19.0 | -204.2 | -31.9 | -157.1 | -29.0
O=C(COc1ccc(Cl)cc1Cl)NC(=O)NC1CCCC1 | -53.1 | -42.0 | -482.6 | -119.2 | -54.1 | -28.9
Cc1ccc(C)c(S(=O)(=O)Nc2cc(SCC(=O)O)c(O)c3ccccc23)c1 | 94.4* | 1.1 | 97.1* | 67.1* | 55.5 | 59.2*
COc1ccc(NC(=O)C(=O)Nc2cccc3cccnc23)cc1OC | 104.8* | -23.9 | -60.0 | -35.8 | 10.7 | -22.5
Cc1ccc(/C=C/C(=O)c2ccccc(=O)c2O)c(C)c1 | 87.4* | 14.5 | -78.2 | 0.4 | 43.1 | 72.8*
Cc1cc(C(=O)N/N=C/c2ccc3c(c2)OCO3)c(C)n1-c1ccc(F)cc1 | 2.9 | -6.4 | -26.2 | 5.3 | -4.9 | 50.3*
O=C(Nc1ccc2c(c1)OCO2)c1c[nH]c(=O)n(-c2ccc(F)cc2)c1=O | 8.0 | -0.6 | -81.4 | -17.5 | -4.4 | -28.4
Cc1sc2ncnc(N3CCC(C(=O)N(C)CC(=O)Nc4ccccc4Cl)CC3)c2c1C | 32.3 | 12.4 | 48.9 | 3.9 | 3.8 | 24.6
SMILES | TWEAK Fn14 block | LMP1 NFkB inh | Peg3 promoter | MITF TRPM1 inh | Shn3 3UTR inh | TROY signal inh
COc1ccc(N(CC(=O)NCc2ccc3c(c2)OCO3)S(=O)(=O)c2ccc(O)c(C(=O)O)c2)cc1 | -13.2 | 8.1 | -10.2 | 7.8 | -13.4 | -3.7
C=CC[C@H](CC(=O)N(CCO)Cc1ccccc1)C(=O)NC[C@H](OC(=O)[C@@H](CC=C)Cc1ccc(F)cc1)c1ccccc1 | 37.3 | 4.2 | 59.6* | 16.8 | 88.6* | 43.0
CN(CCOc1ccccc1)C(=O)c1ccc2c(c1)OCO2 | -2.5 | -13.3 | -137.6 | -68.1 | -11.6 | -41.7
COC(=O)c1ccccc1OCCCOc1ccc(C=O)cc1OC | 53.2* | -28.2 | -129.5 | -41.9 | -67.5 | 33.7
O=C(COc1ccc([N+](=O)[O-])cc1)Nc1ccc(C(=O)NCc2cccnc2)cc1 | -10.5 | -14.2 | 74.5* | 5.6 | 74.9 | 15.3
Cc1onc(-c2ccccc2Cl)c1C(=O)N1CCOC12CCCCC2 | 9.0 | -6.1 | 14.1 | 12.3 | 17.0 | -24.2
COC(=O)c1nn(-c2nc(-c3cccc(OC)c3)cc(C(F)(F)F)n2)cc1[N+](=O)[O-] | -23.2 | -8.5 | -4.2 | 14.2 | 1.2 | 58.2*
CN(Cc1ccccc1F)C(=O)CCCNC(=O)c1ccc(Cl)cc1 | 0.6 | 8.4 | 20.2 | 6.9 | 15.8 | 3.4
CC1CCN(Cc2nnnn2CCCC(=O)N(C)C2CCOC2)CC1 (configuration not stated) | 5.3 | 1.2 | 7.0 | 7.9 | 11.5 | -17.0
Cc1ccc(C)c(N2C(=O)CC(Cc3ccccc3)C2=O)c1 (configuration not stated) | 12.0 | 74.6* | 7.3 | 0.4 | 12.6 | -3.3
COc1ccc(CNC(=O)CSc2n[nH]c(C)c2[N+](=O)[O-])cc1 | 19.6 | -11.4 | 6.3 | -0.5 | 3.1 | 7.0
COc1cc(-n2c(=O)c3ccccc3n(Cc3cc(=O)n4ccccc4n3)c2=O)cc(OC)c1OC | 6.5 | 0.1 | 18.7 | -5.1 | 14.5 | 18.8
O=C(O)C1CC=CCC1C(=O)N1CC=C(c2ccccc2)CC1 (configuration not stated) | 78.2* | 19.2 | 18.3 | -0.4 | -8.5 | 41.9
COc1ccc(-c2[nH]ncc2-c2ccc(Cl)cc2)c(O)c1 | 13.5 | 1.0 | 42.1 | 6.9 | 11.0 | 14.4
CC(C)Cc1ccc(S(=O)(=O)NCC2CCCO2)cc1 (configuration not stated) | -2.3 | -0.9 | 14.0 | -20.4 | 5.7 | 12.1
COc1ccc(CC(N)c2csc(NC(=O)Nc3ccc(OC)cc3)n2)cc1 (configuration not stated) | 8.0 | / | 14.8 | / | 0.5 | 14.3
COc1ccc(C2(C(=O)N3CCCC3)CCOCC2)cc1OC | -1.1 | -0.6 | 2.1 | -4.7 | 6.7 | -10.2
NS(=O)(=O)c1ccc(CCNC(=O)c2ccc(C#CC3(O)CCCCC3)cc2)cc1 | 26.9 | -3.2 | 87.2* | 10.8 | 6.5 | 56.2*
CSC(SC)=C(C#N)C(=O)c1ccccc1 | -90.7 | -6.7 | 99.2* | 64.9* | 77.0 | 4.0
